The record followed here is PubChem BioAssay (NCATS).

SMILES strings stand for the structures. Records with an inconclusive call do not appear. Unmarked numbers belong to inactive results. Active and inactive are the calls of the source. Calls follow the shape of the dose curve; as a rule, active = well fitted cell-killing curve with a large enough effect; inconclusive = small, poorly fitted or top-dose-only effect; inactive = flat fitted curve, though single readings scatter.
% is scaled to controls: 0 for no effect and ±100 for the full control effect; potency is read from the fitted curve at half-maximal effect.

The nature of this test: qHTS of pediatric cancer cell lines to identify multiple opportunities for drug repurposing: Confirmatory screen for BT-12 cells (AID 1347112).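 Also: viability read after 48 h of compound exposure; nearly all actives have a fitted effect of over 55% in size.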 As to conditions: BT-12 rhabdoid tumor cells, viability; series mostly up to 45.9 µM; activity change, negative = cytotoxic: at the top concentration. The source says: Drug repurposing or repositioning has been offered as a strategy for drug development in oncology programs. This approach has special potential for childhood cancers and other rare or orphan diseases, where the expected return on new drug development has been a disincentive to pharmaceuticals.
In this project we exploit the poly-pharmacology of drugs to discover new indications via phenotypic screening of a panel of 19 well-characterized cell lines derived from solid tumors seen in children and adolescents. The goal is to identify approved drugs with previously unrecognized anticancer properties that has the potential to reveal new mechanisms and biological processes involved in carcinogenesis or drug resistance. We employed a titration-based paradigm (quantitative high-throughput screening or qHTS), where all compounds were tested at multiple concentrations for their effect on cell viability. Concentration-response curves (CRCs) were derived directly from the primary screen, and both potency and efficacy values were used to identify compounds with robust bioactivity profiles. We screened the NIH Chemical Genomics Center (NCGC) Pharmaceutical Collection (NPC) and Mechanism Interrogation Plate (MIPE) small molecule collections of approved and investigational compounds against these cell lines; and measured metabolically active cells after 48 hours of compound treatment as a proxy for cell viability.
Assay Submitter: Nathalia J. Martinez, National Center for Advancing Translational Sciences, National Institutes of Health, Rockville, MD, USA; email: natalia.martinez@nih.gov
[1] Shen, M et al. Quantitative high-throughput phenotypic screening of pediatric cancer cell lines identifies multiple opportunities for drug repurposing. Oncotarget 2017 Dec 19;9(4):4758-4772. PMID 29435139.
The cells were obtained from University of North Carolina (UNC), Pediatric Preclinical Testing Program (PPT), and Coriell Institute (CI).
qHTS cell viability assay:
Cells were assayed in growth media at a density of 500-1,000 cells/well. Five microliters of cells were dispensed into 1,536-well, white, solid-bottom, TC-treated plates (Greiner Bio One) using a multidrop dispenser and incubated at 37 degrees C, 5% CO2, under a humidified atmosphere for 5 hours. Twenty-three nanoliters of compounds and controls (neutral control DMSO or positive control bortezomib at final concentration of 2.3 µM) were subsequently transferred by Kalypsys pintool. For primary screens, the MIPE collection was tested at 11-point dilutions (final concentrations range from 0.78 nM to 46 µM) and the NPC collection at 8-point dilutions (final concentrations range from 0.59 nM to 46 µM). Compounds tested in follow-up screens were assayed at 11-point dilutions. Cells were incubated for 48 hours, followed by addition of 3 µL of CellTiter-Glo (Promega). After a 15 min incubation at room temperature, samples were analyzed for luminescence intensity using a ViewLux High-throughput CCD imager equipped with clear filters.
`CC(C)NCC(O)c1ccc(O)c(O)c1` (stereo unspecified): the Potency is 4.14 µM (active).

Take `NC12CC3CC(CC(C3)C1)C2`: the “activity change, negative = cytotoxic” value was 11.6%.

For the compound `CCCCc1oc2ccccc2c1C(=O)c1cc(I)c(OCCN(CC)CC)c(I)c1`, the Potency is 79.4 µM (active).

`CC(C)Cc1ccc(C(C)C(=O)O)cc1` (stereo unspecified): the “activity change, negative = cytotoxic” value was -0.0125%.

Regarding `O=C(Nc1ccc([N+](=O)[O-])cc1Cl)c1cc(Cl)ccc1O`, the Potency is 3.23 µM (active).

For `CCC1(c2ccccc2)C(=O)NCNC1=O`, the “activity change, negative = cytotoxic” value is -12.4%.

In the case of `Clc1ccc(C(c2ccccc2Cl)C(Cl)Cl)cc1` (stereo unspecified), the “activity change, negative = cytotoxic” value was -2.43%.

As for `CS(=O)(=O)CCNCc1ccc(-c2ccc3ncnc(Nc4ccc(OCc5cccc(F)c5)c(Cl)c4)c3c2)o1`, the Potency was 13.1 µM (active).

For `CS(=O)(=O)Nc1ccc([N+](=O)[O-])cc1Oc1ccccc1`, the “activity change, negative = cytotoxic” value is -13.2%.

As to `CC#C[C@]1(O)CC[C@H]2[C@@H]3CCC4=CC(=O)CCC4=C3[C@@H](c3ccc(N(C)C)cc3)C[C@@]21C`, the “activity change, negative = cytotoxic” value was -17.1%.

In the case of `NC(=O)NO`, the “activity change, negative = cytotoxic” value is -8.6%.

For `CC[C@@]1(O)C(=O)OCc2c1cc1n(c2=O)Cc2cc3c(CN(C)C)c(O)ccc3nc2-1`, the Potency is 3.69 µM (active).

Take `CN1CCN(CCCN2c3ccccc3Sc3ccc(Cl)cc32)CC1`: the Potency was 16.5 µM (active).

With `COC(=O)Nc1nc2ccc(C(=O)c3cccs3)cc2[nH]1`, the Potency is 0.522 µM (active).

For `COc1cc2c(c(OC)c1OC)-c1ccc(OC)c(=O)cc1[C@@H](NC(C)=O)CC2`, the Potency is 0.0631 µM (active).

As to `O=C1c2c(O)ccc(O)c2C(=O)c2c(NCCNCCO)ccc(NCCNCCO)c21`, the Potency is 1.85 µM (active).
